{
  "source": "the supplement of paper PMC6658780",
  "note": "Structures can show the parent of a compound that is named as a salt. ± gives the standard deviation of the averaged measurements.",
  "data": [
    {"tested_on": "Escherichia coli ATCC BAA-2469", "assay": "percent growth inhibition of drug alone vs DMSO control; higher = more growth inhibition", "conditions": "antibiotic (0.125x MIC): none (0.1% DMSO); 7 µM", "protocol": "(§1)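 Prestwick drugs tested at 20 uM and 7 uM with an antibiotic at 0.125x MIC (16 mg/L when MIC >128 mg/L) against E. coli ATCC BAA-2469 (NDM-1) in CAMHB, 384-well plates, duplicate runs. Percent growth inhibition was computed from OD600 (24 h minus 0 h) relative to DMSO wells. Drug + DMSO-only wells are also given. […]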", "units": {"percent growth inhibition of drug alone": "%"}, "values": [
      {"smiles": "Cc1cc(/C=C/c2ccc3cc(N(C)C)ccc3[n+]2C)c(C)n1-c1ccccc1", "note": "[Pyrvinium pamoate]", "percent growth inhibition of drug alone": "11.8 ± 12"},
      {"smiles": "CCOC(=O)c1ccc(OC(=O)CCCCCNC(=N)N)cc1", "note": "[Gabexate mesilate]", "percent growth inhibition of drug alone": "3.5 ± 6.5"},
      {"smiles": "O=C1CN(/N=C/c2ccc([N+](=O)[O-])o2)C(=O)N1", "note": "[Nitrofurantoin]", "percent growth inhibition of drug alone": "5.87 ± 5.7"},
      {"smiles": "CCCOc1ccc2[nH]c(NC(=O)OC)nc2c1", "note": "[Oxibendazol]", "percent growth inhibition of drug alone": "0.775 ± 0.31"},
      {"smiles": "Cn1c(=O)c2c(ncn2C)n(C)c1=O", "note": "[Caffeine]", "percent growth inhibition of drug alone": "1.12 ± 0.78"},
      {"smiles": "Clc1cccc(Cl)c1NC1=NCCN1", "note": "[Clonidine hydrochloride]", "percent growth inhibition of drug alone": "0.913 ± 1.3"},
      {"smiles": "Nc1c2ccccc2nc2ccccc12", "note": "[Aminacrine]", "percent growth inhibition of drug alone": "1.8 ± 0.95"},
      {"smiles": "NS(=O)(=O)c1cc2c(cc1C(F)(F)F)NC(Cc1ccccc1)NS2(=O)=O", "note": "(stereo not given) [Bendroflumethiazide]", "percent growth inhibition of drug alone": "-1.67 ± 1.1"},
      {"smiles": "CCCCNc1c(C(=O)OCC)c(C)nc2c1cnn2CC", "note": "[Tracazolate hydrochloride]", "percent growth inhibition of drug alone": "3.29 ± 0.5"},
      {"smiles": "CCCCCCCCCCCCCCCC[N+](C)(C)CCN(Cc1ccc(OC)cc1)c1ncccn1", "note": "[Thonzonium bromide]", "percent growth inhibition of drug alone": "3.7 ± 4.2"},
      {"smiles": "OCCN1CCN(CCCN2c3ccccc3Sc3ccc(C(F)(F)F)cc32)CC1", "note": "[Fluphenazine dihydrochloride]", "percent growth inhibition of drug alone": "1.91 ± 1.5"},
      {"smiles": "CC[C@H]1OC(=O)[C@H](C)[C@@H](O[C@H]2C[C@@](C)(OC)[C@@H](O)[C@H](C)O2)[C@H](C)[C@@H](O[C@@H]2O[C@H](C)C[C@H](N(C)C)[C@H]2O)[C@](C)(O)C[C@@H](C)CN(C)[C@H](C)[C@@H](O)[C@]1(C)O", "note": "[Azithromycin]", "percent growth inhibition of drug alone": "22.2 ± 12"},
      {"smiles": "COc1ccccc1OCC(O)CO", "note": "(stereo not given) [Guaifenesin]", "percent growth inhibition of drug alone": "-0.628 ± 1.6"},
      {"smiles": "CCOC(=O)c1ccc(N)cc1", "note": "[Benzocaine]", "percent growth inhibition of drug alone": "-0.533 ± 1.7"},
      {"smiles": "Cc1cn([C@H]2C[C@H](N=[N+]=[N-])[C@@H](CO)O2)c(=O)[nH]c1=O", "note": "[Zidovudine, AZT]", "percent growth inhibition of drug alone": "102 ± 2.3"},
      {"smiles": "Cc1cccc(C)c1NC(=O)C1CCCCN1C", "note": "(stereo not given) [Mepivacaine hydrochloride]", "percent growth inhibition of drug alone": "-0.605 ± 0.25"},
      {"smiles": "CC1CS(=O)(=O)CCN1/N=C/c1ccc([N+](=O)[O-])o1", "note": "(stereo not given) [Nifurtimox]", "percent growth inhibition of drug alone": "1.01 ± 1.2"},
      {"smiles": "CS(=O)(=O)c1ccc([C@@H](O)[C@@H](CF)NC(=O)C(Cl)Cl)cc1", "note": "[Florfenicol]", "percent growth inhibition of drug alone": "21.5 ± 9.2"},
      {"smiles": "O=C(O)CN(CCN(CC(=O)O)CC(=O)O)CCN(CC(=O)O)CC(=O)O", "note": "[Pentetic acid]", "percent growth inhibition of drug alone": "0.0597 ± 2.1"},
      {"smiles": "Oc1c(I)cc(Cl)c2cccnc12", "note": "[Clioquinol]", "percent growth inhibition of drug alone": "11.8 ± 2.5"},
      {"smiles": "Nc1nc(O)c2ncn(CCC(CO)CO)c2n1", "note": "[Penciclovir]", "percent growth inhibition of drug alone": "1.39 ± 3.5"},
      {"smiles": "CS(=O)(=O)c1ccc([C@@H](O)[C@@H](CO)NC(=O)C(Cl)Cl)cc1", "note": "[Thiamphenicol]", "percent growth inhibition of drug alone": "4.47 ± 3.6"},
      {"smiles": "COc1cc(NS(=O)(=O)c2ccc(N)cc2)nc(OC)n1", "note": "[Sulfadimethoxine]", "percent growth inhibition of drug alone": "-0.418 ± 1.2"}
    ]},
    {"tested_on": "Escherichia coli ATCC BAA-2469", "assay": "percent growth inhibition of drug alone vs DMSO control; higher = more growth inhibition", "conditions": "antibiotic (0.125x MIC): none (0.1% DMSO); 20 µM", "protocol": "as §1", "units": {"percent growth inhibition of drug alone": "%"}, "values": [
      {"smiles": "Cc1cc(/C=C/c2ccc3cc(N(C)C)ccc3[n+]2C)c(C)n1-c1ccccc1", "note": "[Pyrvinium pamoate]", "percent growth inhibition of drug alone": "13.6 ± 3.2"},
      {"smiles": "CCOC(=O)c1ccc(OC(=O)CCCCCNC(=N)N)cc1", "note": "[Gabexate mesilate]", "percent growth inhibition of drug alone": "0.291 ± 0.37"},
      {"smiles": "CCCOc1ccc2[nH]c(NC(=O)OC)nc2c1", "note": "[Oxibendazol]", "percent growth inhibition of drug alone": "2.44 ± 0.18"},
      {"smiles": "Cn1c(=O)c2c(ncn2C)n(C)c1=O", "note": "[Caffeine]", "percent growth inhibition of drug alone": "-1.35 ± 0.22"},
      {"smiles": "Clc1cccc(Cl)c1NC1=NCCN1", "note": "[Clonidine hydrochloride]", "percent growth inhibition of drug alone": "3.75 ± 2.2"},
      {"smiles": "Nc1c2ccccc2nc2ccccc12", "note": "[Aminacrine]", "percent growth inhibition of drug alone": "21 ± 13"},
      {"smiles": "NS(=O)(=O)c1cc2c(cc1C(F)(F)F)NC(Cc1ccccc1)NS2(=O)=O", "note": "(stereo not given) [Bendroflumethiazide]", "percent growth inhibition of drug alone": "-1.13 ± 2.1"},
      {"smiles": "CCCCNc1c(C(=O)OCC)c(C)nc2c1cnn2CC", "note": "[Tracazolate hydrochloride]", "percent growth inhibition of drug alone": "-0.173 ± 5.2"},
      {"smiles": "OCCN1CCN(CCCN2c3ccccc3Sc3ccc(C(F)(F)F)cc32)CC1", "note": "[Fluphenazine dihydrochloride]", "percent growth inhibition of drug alone": "3.64 ± 1.5"},
      {"smiles": "COc1ccccc1OCC(O)CO", "note": "(stereo not given) [Guaifenesin]", "percent growth inhibition of drug alone": "-0.463 ± 1.9"},
      {"smiles": "CCOC(=O)c1ccc(N)cc1", "note": "[Benzocaine]", "percent growth inhibition of drug alone": "1.27 ± 1.7"},
      {"smiles": "Cc1cn([C@H]2C[C@H](N=[N+]=[N-])[C@@H](CO)O2)c(=O)[nH]c1=O", "note": "[Zidovudine, AZT]", "percent growth inhibition of drug alone": "115 ± 12"},
      {"smiles": "Cc1cccc(C)c1NC(=O)C1CCCCN1C", "note": "(stereo not given) [Mepivacaine hydrochloride]", "percent growth inhibition of drug alone": "-0.545 ± 1.2"},
      {"smiles": "CC1CS(=O)(=O)CCN1/N=C/c1ccc([N+](=O)[O-])o1", "note": "(stereo not given) [Nifurtimox]", "percent growth inhibition of drug alone": "1.15 ± 4.3"},
      {"smiles": "O=C(O)CN(CCN(CC(=O)O)CC(=O)O)CCN(CC(=O)O)CC(=O)O", "note": "[Pentetic acid]", "percent growth inhibition of drug alone": "0.251 ± 0.41"},
      {"smiles": "Nc1nc(O)c2ncn(CCC(CO)CO)c2n1", "note": "[Penciclovir]", "percent growth inhibition of drug alone": "-1.4 ± 2.5"},
      {"smiles": "COc1cc(NS(=O)(=O)c2ccc(N)cc2)nc(OC)n1", "note": "[Sulfadimethoxine]", "percent growth inhibition of drug alone": "-0.552 ± 0.63"}
    ]}
  ]
}
